Assay results as given in PubChem BioAssay (EPA / NIEHS).
Records with an inconclusive call do not appear. Calls of active or inactive are those of the source. Rule for the calls, unless noted: active = hit-call score of the fitted dose curve at least 0.9, where 1 is the maximum; inactive = score below 0.9.

How the values were obtained:
[1] = target: Nucleoli Translocation, AR (gene 367) (UniProt P10275); experiment: UPITT_HCI_U2OS_AR_TIF2_Nucleoli_Antagonist: University of Pittsburgh U2OS Androgen Receptor-Transcriptional Intermediary Factor 2 (AR-TIF2) Antagonism High Content Imaging Assay for Nucleoli Translocation (AID 2283997; active = hit-call score of the fitted dose curve at least 0.9, where 1 is the maximum)
Nucleoli Translocation, AR (gene 367), sequence (P10275 whole entry, looked up): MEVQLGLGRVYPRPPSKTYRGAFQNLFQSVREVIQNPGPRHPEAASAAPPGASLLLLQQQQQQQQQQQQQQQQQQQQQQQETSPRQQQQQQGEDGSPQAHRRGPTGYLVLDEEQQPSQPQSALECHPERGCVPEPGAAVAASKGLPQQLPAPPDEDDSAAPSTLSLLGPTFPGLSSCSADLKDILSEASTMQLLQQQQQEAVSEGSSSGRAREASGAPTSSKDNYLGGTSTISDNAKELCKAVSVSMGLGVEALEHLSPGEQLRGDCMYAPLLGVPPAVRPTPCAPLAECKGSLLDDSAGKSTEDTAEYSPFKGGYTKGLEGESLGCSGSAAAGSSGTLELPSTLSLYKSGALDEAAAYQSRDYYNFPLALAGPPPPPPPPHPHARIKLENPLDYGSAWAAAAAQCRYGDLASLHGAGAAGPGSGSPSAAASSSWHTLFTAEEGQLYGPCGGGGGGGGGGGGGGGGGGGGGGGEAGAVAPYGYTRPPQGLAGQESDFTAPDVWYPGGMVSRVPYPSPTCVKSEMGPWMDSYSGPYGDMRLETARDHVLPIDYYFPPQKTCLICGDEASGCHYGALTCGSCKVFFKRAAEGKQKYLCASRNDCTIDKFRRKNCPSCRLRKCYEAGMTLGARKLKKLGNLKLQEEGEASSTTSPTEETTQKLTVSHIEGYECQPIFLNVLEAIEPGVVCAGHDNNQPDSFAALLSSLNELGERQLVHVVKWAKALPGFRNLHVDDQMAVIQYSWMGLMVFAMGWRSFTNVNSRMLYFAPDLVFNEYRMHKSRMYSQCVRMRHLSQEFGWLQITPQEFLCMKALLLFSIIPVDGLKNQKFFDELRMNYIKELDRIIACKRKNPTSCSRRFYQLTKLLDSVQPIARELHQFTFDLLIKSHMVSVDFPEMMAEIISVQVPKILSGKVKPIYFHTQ
Procedure, shortened: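 Measured quantity was AR-RFP fluorescence localized to nucleoli in engineered U2OS cells also bearing TIF2-GFP, acquired on automated high-content imagers. Primary testing used 20 uM compound; actives were confirmed in triplicate wells.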

[2] = target: Nucleoli Translocation, AR (gene 367) (UniProt P10275); experiment: UPITT_HCI_U2OS_AR_TIF2_Nucleoli_Agonist: University of Pittsburgh U2OS Androgen Receptor-Transcriptional Intermediary Factor 2 (AR-TIF2) Agonism High Content Imaging Assay for Nucleoli Translocation (AID 2283998; active = hit-call score of the fitted dose curve at least 0.9, where 1 is the maximum)
Procedure, shortened: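 Nucleolar translocation of AR-RFP, with TIF2-GFP coexpressed in human osteosarcoma U2OS, imaged by high-content fluorescence. Compounds tested singly at 20 uM final, confirmed in triplicate, then titrated 0.195–50 uM final; gain-of-signal relative to DMSO.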

[3] = target: Ratio of Nucleoli Translocation and Cytoplasm, AR (gene 367) (UniProt P10275); experiment: UPITT_HCI_U2OS_AR_TIF2_Nucleoli_Cytoplasm_Ratio_Antagonist: University of Pittsburgh U2OS Androgen Receptor-Transcriptional Intermediary Factor 2 (AR-TIF2) Antagonism High Content Imaging Assay for Ratio of Nucleoli Translocation and Cytoplasm (AID 2283999; active = hit-call score of the fitted dose curve at least 0.9, where 1 is the maximum;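 note: antagonists lower the DHT-driven ratio of nucleolar to cytoplasmic red signal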)
Ratio of Nucleoli Translocation and Cytoplasm, AR (gene 367), sequence (P10275 whole entry, looked up): as above
Procedure, shortened: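 U2OS cells co-expressing RFP-tagged human AR and GFP-tagged TIF2, antagonist mode with DHT as baseline. Nucleolar-to-cytoplasmic red fluorescence ratio imaged by high-content microscopy; final compound 20 uM (0.2% DMSO) primary, 0.195–50 uM (0.5% DMSO) concentration-response.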

[4] = target: Ratio of Nucleoli Translocation and Cytoplasm, AR (gene 367) (UniProt P10275); experiment: UPITT_HCI_U2OS_AR_TIF2_Nucleoli_Cytoplasm_Ratio_Agonist: University of Pittsburgh U2OS Androgen Receptor-Transcriptional Intermediary Factor 2 (AR-TIF2) Agonism High Content Imaging Assay for Ratio of Nucleoli Translocation and Cytoplasm (AID 2284000; active = hit-call score of the fitted dose curve at least 0.9, where 1 is the maximum;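 note: hits raise the red nucleolar to cytoplasm ratio above vehicle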)
Procedure, shortened: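 Read-out first: nucleolar-to-cytoplasm ratio of red (AR-RFP) signal, quantified by high-content imaging in U2OS cells co-expressing TIF2-GFP. Activity is scored as signal increase over DMSO. Single-point screening used 20 uM final (0.2% DMSO).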

[5] = CCTE_Shafer_MEA_acute_spike_number: CCTE's Neural Acute Assay for Total Number of Spikes, Shafer Lab (AID 2284008);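 for AC50: curve fitted for decrease in spike count so AC50 reflects inhibitors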
Procedure, shortened: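 Total spike count from 40 min recordings before and during compound exposure (0.03-40 uM), given as per-well percent change. Cortical cultures from rat, DIV 13 or 15, 37 C; adaptive detection threshold 8x rms noise.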

[6] = CCTE_Shafer_MEA_acute_firing_rate_mean: CCTE's Neural Acute Assay for Mean Firing Rate, Shafer Lab (AID 2284009);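 note: analyzed for loss of signal so actives lower firing rate relative to DMSO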
Procedure, shortened: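 Percent change in well-mean firing rate was derived from extracellular spikes detected at 8x rms noise (300-5000 Hz band-pass) before and after a 40-min compound exposure. Cultures were primary rat cortical neurons, tested at 0.03-40 uM.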

[7] = CCTE_Shafer_MEA_acute_burst_number: CCTE's Neural Acute Assay for Single-Electrode Bursts, Shafer Lab (AID 2284013)
Procedure, shortened: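 Spontaneous network activity of primary rat cortical neurons was recorded extracellularly on microelectrode arrays at 37 C, with 40-min periods before and during exposure to 0.03-40 uM compound on DIV 13 or 15.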

[8] = CCTE_Shafer_MEA_acute_burst_duration_mean: CCTE's Neural Acute Assay for Mean Burst Duration, Shafer Lab (AID 2284014);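 note: hits are decreases in mean burst duration relative to DMSO controls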
Procedure, shortened: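 Read-out is the per-well percent change in mean burst duration (first to last spike within a single-electrode burst) between 40-min recordings before and after compound. Cultures were primary rat cortical neurons on MEAs, dosed at 0.03-40 uM on DIV 13 or 15.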

[9] = CCTE_Shafer_MEA_acute_per_burst_spike_number_mean: CCTE's Neural Acute Assay for Average Number of Spikes Per Burst, Shafer Lab (AID 2284015);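 note: hits are decreases in mean spikes per burst versus baseline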
Procedure, shortened: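 Percent change in mean spikes per single-electrode burst is compared between a 40 min baseline and a 40 min recording with compound (0.03-40 uM). Cultures were rat cortical neurons on MEA plates at DIV 13 or 15, recorded at 37 C, with DMSO as the negative control.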

[10] = CCTE_Shafer_MEA_acute_interburst_interval_mean: CCTE's Neural Acute Assay for Mean Interburst Interval, Shafer Lab (AID 2284016);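 note: percent change of mean interburst interval versus each well's own pre-dose baseline; curves fitted for decrease in interburst interval relative to DMSO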
Procedure, shortened: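 Percent change in mean single-electrode interburst interval was calculated per well from 40 min recordings before and after compound (0.03-40 uM). Recordings were made at 37 C on rat cortical cultures at DIV 13 or 15, with spikes detected at 8x rms threshold.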

[11] = CCTE_Shafer_MEA_acute_burst_percentage_std: CCTE's Neural Acute Assay for Standard Deviation of Burst Percentage, Shafer Lab (AID 2284018);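 note: fitted in the negative direction so actives lower burst percentage SD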
Procedure, shortened: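 Value is percent change from baseline in the across-electrode SD of spikes-in-bursts percentage, wells with >/= 10 active electrodes. Acute 40-min exposure to 0.03-40 uM on DIV 13 or 15 rat cortical cultures, recorded at 37 C after 40-min baseline.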

[12] = CCTE_Shafer_MEA_acute_per_network_burst_spike_number_mean: CCTE's Neural Acute Assay for Average Number of Spikes in a Network Burst, Shafer Lab (AID 2284019);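 for AC50: curve fitted for loss of signal so actives reduce spikes per network burst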
Procedure, shortened: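 Read-out is mean spike count per network burst, taken as percent change between a 40-min pre-exposure and a 40-min post-exposure recording per well. Rat primary cortical neurons on MEAs at 37 C, DIV 13 or 15; compounds at 0.03-40 uM.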

[13] = CCTE_Shafer_MEA_acute_per_network_burst_spike_number_std: CCTE's Neural Acute Assay for Standard Deviation of Number of Spikes in a Network Burst, Shafer Lab (AID 2284020);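 note: fitted for decrease in spike-number SD versus DMSO so actives lower it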
Procedure, shortened: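 Spontaneous network activity of primary rat cortical neurons is recorded extracellularly before and after a 40-min compound exposure (0.03-40 uM) at 37 C. The endpoint is the well's percent change in burst spike-number SD.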

[14] = CCTE_Shafer_MEA_acute_per_network_burst_electrodes_number_mean: CCTE's Neural Acute Assay for Mean Number of Electrodes in a Network Burst, Shafer Lab (AID 2284021);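 note: curves fitted for decreases only so hits reduce electrodes per burst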
Procedure, shortened: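 Percent change from baseline was computed as mean electrode count per network burst, comparing 40 min recordings before and during compound (0.03-40 uM) exposure. Cultures were rat cortical neurons at DIV 13 or 15, recorded on MEAs at 37 C with an adaptive 8x rms threshold.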

[15] = CCTE_Shafer_MEA_acute_cross_correlation_area: CCTE's Neural Acute Assay for Area of Cross Correlation, Shafer Lab (AID 2284024);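 note: area under pooled inter-electrode spike cross-correlation near zero lag as percent change from own baseline; curves fitted for loss of cross-correlation area so actives lower synchrony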;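 for outcome: rat primary cortical neuron networks on 48-well MEA at DIV 13 or 15 with 40 min exposure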
Procedure, shortened: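 Percent change in well-wide cross-correlation area (window around zero lag) between 40 min baseline and 40 min post-compound recordings, 37 C; rat cortical cultures on MEA at DIV 13 or 15, dosed 0.03-40 uM, wells needing >/= 10 active electrodes.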

[16] = CCTE_Shafer_MEA_acute_cross_correlation_HWHM: CCTE's Neural Acute Assay for Cross Correlation at Half Width at Half Maximum, Shafer Lab (AID 2284026);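 note: percent change per well from pre-dose baseline in spike cross-correlogram half width; hits are a decrease in cross-correlogram half width relative to DMSO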
Procedure, shortened: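 Per-well percent change in cross-correlogram half width at half maximum, derived from 40-min recordings before and after compound (0.03-40 uM) at 37 C. Cultures were rat cortical neurons, DIV 13 or 15, with adaptive spike detection at 8x rms.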

[17] = CCTE_Harrill_HTTr_Viability_MCF7: CCTE's 6-hour Cell Viability Assessment for the High-Throughput Transcriptomics (HTTr) Platform, in MCF-7 cells cultured in DMEM + 10% fetal bovine serum, Harrill Lab (AID 2284010)
Procedure, shortened: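 MCF-7 cells in DMEM + 10% FBS, 384-well, exposed 6 h to an eight-point dilution series. Membrane integrity scored by high-content imaging of propidium iodide exclusion; bidirectional fit versus DMSO.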

[18] = CCTE_Harrill_HTTr_Apoptosis_MCF7: CCTE's 6-hour Apoptosis Assessment for the High-Throughput Transcriptomics (HTTr) Platform, in MCF-7 cells cultured in DMEM + 10% fetal bovine serum, Harrill Lab (AID 2284011)
Procedure, shortened: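 High-content imaging of CellEvent Caspase 3/7 Green signal follows a six-hour exposure, with eight concentrations per chemical. MCF-7 cells grown in DMEM plus 10% fetal bovine serum; activity fitted in both directions against DMSO.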

[19] = CCTE_Harrill_HTTr_CellCount_MCF7: CCTE's Cell Proliferation Assessment for the High-Throughput Transcriptomics (HTTr) Platform, Harrill Lab (AID 2284012; active = hit-call score of the fitted dose curve at least 0.9, where 1 is the maximum;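 note: cells exposed to compound for six hours; intended direction is loss of nuclei count meaning fewer cells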)
Procedure, shortened: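 MCF7 cells exposed 6 hours to an eight-point dilution series; Hoechst-stained nuclei counted by high-content imaging. Bidirectional curve fitting against DMSO baseline.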

SMILES: CCC/C=C/C=O
- outcome [1]: inactive
- outcome [2]: inactive
- outcome [3]: inactive
- outcome [4]: inactive

SMILES: C[Si](O[Si](C)(C)C)O[Si](C)(C)C
- outcome [1]: inactive

SMILES: OC[C@H]1O[C@H](O[C@]2(CCl)O[C@H](CCl)[C@@H](O)[C@@H]2O)[C@H](O)[C@@H](O)[C@H]1Cl
- outcome [5]: inactive
- outcome [6]: inactive
- outcome [7]: inactive
- outcome [8]: inactive
- outcome [9]: inactive
- outcome [10]: inactive
- outcome [11]: inactive
- outcome [12]: inactive
- outcome [13]: inactive
- outcome [14]: inactive
- outcome [15]: inactive
- outcome [16]: inactive

SMILES: Cc1cccc(C)c1C
- outcome [17]: inactive

SMILES: Cc1cc(C2(c3cc(C)c(O)cc3C)OS(=O)(=O)c3ccccc32)c(C)cc1O
- outcome [5]: inactive
- outcome [6]: inactive
- outcome [17]: inactive
- outcome [18]: inactive
- outcome [19]: inactive
- AC50 [7]: 148 nM (active)
- outcome [8]: inactive
- outcome [9]: inactive
- outcome [10]: inactive
- outcome [11]: inactive
- AC50 [12]: 25900 nM (active)
- outcome [13]: inactive
- outcome [14]: inactive
- outcome [15]: inactive
- outcome [16]: inactive

SMILES: O=C[C@H](O)[C@H](O)[C@H](O)CO
- outcome [17]: inactive

SMILES: CCCCCCCCCCCCCOS(=O)(=O)O
- outcome [1]: inactive
- outcome [4]: inactive

SMILES: C[C@H]1C[C@@H]2[C@H]([C@@H](O)C[C@@]3(C)[C@H]2CC[C@]3(O)C(=O)CO)[C@@]2(C)C=CC(=O)C=C12
- AC50 [5]: 3 nM (active)
- AC50 [6]: 3 nM (active)
- outcome [18]: inactive
- outcome [19]: inactive
- AC50 [7]: 3 nM (active)
- outcome [8]: inactive
- outcome [9]: inactive
- outcome [10]: inactive
- outcome [11]: inactive
- outcome [12]: inactive
- outcome [13]: inactive
- outcome [14]: inactive
- AC50 [15]: 4.5 nM (active)
- outcome [16]: inactive

SMILES: CCCOCC(C)O (stereo unspecified)
- outcome [1]: inactive
- outcome [2]: inactive
- outcome [3]: inactive
- outcome [4]: inactive
- outcome [17]: inactive
- outcome [18]: inactive
